A short description of test [1]: ATG_CRE_CIS: Attagene CIS-FACTORIAL HepG2 Assay for human cAMP Responsive Element (CRE) binding protein 3 (AID 2282926). To be noted: HepG2 CRE cis-reporter, Attagene multiplexed mRNA; actives raise or lower the signal. Put shortly: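 Capillary electrophoresis of 6-FAM-labelled, HpaI-digested PCR products quantified reporter transcripts. These came from HepG2 transiently transfected with cis-element reporters and exposed to test chemicals for 24 hours, with DMSO defining baseline activity.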

Test [2] has as its target CCAAT/enhancer-binding protein beta (Homo sapiens) (UniProt P17676). Kind of test: ATG_C_EBP_CIS: Attagene CIS-FACTORIAL HepG2 Assay for human CCAAT/Enhancer Binding Protein (C/EBP) beta (AID 2282927). To be noted: HepG2 Attagene cis-factorial transcription factor reporter; actives raise or lower the signal. Put shortly:
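HepG2 transiently transfected with multiplexed reporter units under cis-regulatory promoters reporting endogenous C/EBPb activity. After 24 h exposure, reporter mRNA assayed by RT-PCR, fluorescent labelling, HpaI digestion and capillary electrophoresis; bidirectional fitting versus DMSO.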

Test [3] is described as follows: ATG_CMV_CIS: Attagene CIS-FACTORIAL HepG2 Assay for human CMV (Internal Marker) (AID 2282928).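 Note: endpoint acts as a background internal control marker rather than a target.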 To be noted: HepG2 CMV promoter reporter, transcription factor profiling; actives raise or lower the signal. Put shortly: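 24 h chemical treatment, HepG2 with transient multi-reporter transfection; RNA → oligo(dT) RT → PCR → 6-FAM extension → HpaI digest → CE fluorescence. Bidirectional fit, DMSO negative control.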

Test [4] is described as follows: ATG_DR4_LXR_CIS: Attagene CIS-FACTORIAL HepG2 Assay for human Liver X Receptor (LXR), DR4 submotif (AID 2282929). To be noted: HepG2 Attagene DR4 cis-reporter, mRNA transcription; actives raise or lower the signal. Put shortly:
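Transiently transfected HepG2 liver cells; cis-regulated reporters; 24 h dosing. RT-PCR plus CE read-out of reporter mRNA. DMSO baseline, bidirectional curve fitting.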

Test [5] has as its target Aryl hydrocarbon receptor (Homo sapiens) (UniProt P35869). Kind of test: ATG_Ahr_CIS: Attagene CIS-FACTORIAL HepG2 Assay for human Aryl Hydrocarbon Receptor (Ahr) (AID 2282930). To be noted: HepG2 AhR cis-factorial reporter transcription; actives raise or lower the signal. Put shortly: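 HepG2 cells transiently transfected with cis-element-driven multiplexed reporter units; endogenous AhR activity read as reporter mRNA 24 h after dosing, via RT-PCR, 6-FAM labelling, HpaI digestion and capillary electrophoresis. Bidirectional fit relative to DMSO.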

Test [6] in a line: ATG_AP_1_CIS: Attagene CIS-FACTORIAL HepG2 Assay for human Activator Protein 1 (AP-1) (AID 2282931). To be noted: HepG2 Attagene cis-factorial AP-1 reporter mRNA; actives raise or lower the signal. A digest of the protocol:
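We transfected HepG2 cells transiently with a set of cis-regulated reporter transcription units, dosed them for 24 h, and quantified reporter mRNA via RT-PCR and capillary electrophoresis, scoring gain or loss of signal relative to DMSO.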

Test [7] in a line: ATG_BRE_CIS: Attagene CIS-FACTORIAL HepG2 Assay for human Bone Morphogenetic Protein (BMP) Response Element (BRE) (AID 2282933). To be noted: HepG2 BMP response element reporter, Attagene transcription factor profiling; actives raise or lower the signal. Put shortly:
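Endogenous transcription factor activity at a BMP response element was monitored in transfected HepG2 cells 24 h after dosing. Fluorescent RT-PCR products were resolved by capillary electrophoresis, and activity was fitted in both directions versus DMSO.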

Test [8] concerns the target Retinoic acid receptor alpha (Homo sapiens) (UniProt P10276). Kind of test: ATG_DR5_RAR_CIS: Attagene CIS-FACTORIAL HepG2 Assay for human Retinoic Acid Receptor Alpha (RARE), DR5 submotif (AID 2282934). To be noted: HepG2 Attagene cis-factorial RARE DR5 reporter, mRNA; actives raise or lower the signal. Put shortly:
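HepG2 cells transiently transfected with multiplexed reporter units; DR5 cis-element drives reporter through endogenous transcription factors. After 24 h dosing, reporter mRNA quantified by RT-PCR, fluorescent labeling, HpaI digestion and capillary electrophoresis; bidirectional fitting versus DMSO.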

Test [9] deals with Transcription factor E2F1 (Homo sapiens) (UniProt Q01094). Kind of test: ATG_E2F_CIS: Attagene CIS-FACTORIAL HepG2 Assay for human E2F Transcription Factor 1 (AID 2282935). To be noted: HepG2 Attagene cis-reporter, E2F reporter RNA transcripts; actives raise or lower the signal. Put shortly: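 Transient MRTU transfection of HepG2; 24 h compound exposure; RNA → oligo(dT) RT → PCR → FAM label → HpaI cut → CE fluorescence. Gain/loss of signal fit against DMSO.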
Transcription factor E2F1 (Homo sapiens), sequence (Q01094 whole entry, looked up): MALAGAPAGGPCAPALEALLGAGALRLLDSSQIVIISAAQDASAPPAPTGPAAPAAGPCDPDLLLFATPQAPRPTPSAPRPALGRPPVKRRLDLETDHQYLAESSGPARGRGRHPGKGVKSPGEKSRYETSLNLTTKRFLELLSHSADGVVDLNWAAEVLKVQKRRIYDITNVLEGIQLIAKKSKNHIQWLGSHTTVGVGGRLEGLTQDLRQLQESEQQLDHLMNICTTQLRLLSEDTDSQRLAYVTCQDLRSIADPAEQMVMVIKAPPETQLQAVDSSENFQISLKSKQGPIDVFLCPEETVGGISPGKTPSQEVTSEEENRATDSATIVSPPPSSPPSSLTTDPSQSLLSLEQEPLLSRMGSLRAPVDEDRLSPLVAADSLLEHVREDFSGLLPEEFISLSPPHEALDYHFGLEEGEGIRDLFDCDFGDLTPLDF

Test [10] can be described thus: ATG_E_Box_CIS: Attagene CIS-FACTORIAL HepG2 Assay for human Enhancer Box (E-box) (AID 2282936). To be noted: HepG2 E-box cis-reporter transcription, actives raise or lower the signal. Put shortly:
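Transiently transfected HepG2, endogenous TF-driven reporters, 24 h dosing. Readout: RT-PCR plus capillary electrophoresis of fluorescent reporter fragments. Gain or loss of signal fitted bidirectionally against DMSO baseline.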

Test [11] in a line: ATG_M_61_CIS: Attagene CIS-FACTORIAL HepG2 Assay for M61 Transcription Factor (Internal Marker) (AID 2282937). To be noted: HepG2 Attagene CIS-FACTORIAL M61 internal marker reporter; actives raise or lower the signal. Put shortly:
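Multiplexed reporter mRNA assay, HepG2 human hepatoma cells, 24 h treatment. Signal: FAM-labelled, HpaI-digested RT-PCR fragments by CE. Fit: bidirectional, baseline DMSO.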

Test [12] in a line: ATG_EGR_CIS: Attagene CIS-FACTORIAL HepG2 Assay for human Early Growth Response 1 (EGR1) (AID 2282938). To be noted: HepG2 Attagene CIS-FACTORIAL EGR reporter mRNA; actives raise or lower the signal. A digest of the protocol: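 Multiplexed cis-reporter system in human hepatoma HepG2 cells, transiently transfected. Cells are dosed for 24 h; reporter transcripts are amplified, fluorescently tagged and sized by capillary electrophoresis, with DMSO as negative control.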

Test [13] is described as follows: ATG_M_19_CIS: Attagene CIS-FACTORIAL HepG2 Assay for M19 Transcription Factor (Internal Marker) (AID 2282939). To be noted: HepG2 Attagene CIS-FACTORIAL M19 internal marker reporter; actives raise or lower the signal. Put shortly:
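Background-control endpoint from a multiplexed HepG2 reporter panel. Cells carrying cis-regulated reporter constructs are treated 24 h, then reporter transcripts are amplified, fluorescently labelled and sized by capillary electrophoresis. DMSO defines baseline.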

The nature of test [14]: ATG_Ets_CIS: Attagene CIS-FACTORIAL HepG2 Assay for human Erythroblast Transformation Specific (ETS) (AID 2282941). To be noted: HepG2 ETS cis-reporter transcription, actives raise or lower the signal. A digest of the protocol:
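Cis-regulated reporter mRNA induction in HepG2 (transient transfection), 24 h exposure, RT-PCR plus capillary electrophoresis detection; DMSO serves as negative control and baseline.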

Test [15] deals with Hepatocyte nuclear factor 3-beta (Homo sapiens) (UniProt Q9Y261). Kind of test: ATG_FoxA2_CIS: Attagene CIS-FACTORIAL HepG2 Assay for human Forkhead box A2 (FOXA2) (AID 2282942). To be noted: HepG2 cis-reporter transcription factor activity, 24 h; actives raise or lower the signal. A digest of the protocol:
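Multiplexed cis-element reporter assay in transiently transfected HepG2. Twenty-four hours post-dosing, RNA was reverse-transcribed, amplified, FAM-labelled, HpaI-digested and separated by CE. Activity gain or loss relative to DMSO.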

The nature of test [16]: ATG_FoxO_CIS: Attagene CIS-FACTORIAL HepG2 Assay for human Forkhead box O (FoxO) (AID 2282943). To be noted: HepG2 Attagene cis-reporter, FoxO element, mRNA; actives raise or lower the signal. A digest of the protocol:
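HepG2 cells transiently transfected with cis-element-driven reporter units report endogenous FoxO activity. After 24 h chemical exposure, reporter mRNA quantified by RT-PCR, fluorescent labeling, HpaI digestion and capillary electrophoresis; bidirectional fit versus DMSO.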

The nature of test [17]: ATG_GATA_CIS: Attagene CIS-FACTORIAL HepG2 Assay for human GATA Binding Protein (AID 2282944). To be noted: HepG2 GATA cis-element reporter, Attagene multiplex mRNA; actives raise or lower the signal. A digest of the protocol: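 Endogenous transcription factor activity was captured through cis-promoter-driven reporters in transfected HepG2 cells. After 24 h exposure, reporter transcripts were quantified by RT-PCR with fluorescent capillary electrophoresis, and responses fitted both directions against DMSO.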

The nature of test [18]: ATG_GLI_CIS: Attagene CIS-FACTORIAL HepG2 Assay for human Zinc Finger Protein GLI1 (AID 2282945). To be noted: HepG2, Attagene cis-factorial reporter mRNA, GLI element; actives raise or lower the signal. Put shortly: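 Transiently transfected HepG2 cells report endogenous transcription factor activity via cis-element-driven reporter units. After 24 h compound exposure, reporter mRNA was measured by RT-PCR with capillary electrophoresis; bidirectional fitting against DMSO baseline.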

Values joined by “and” are separate entries in the source; they are usually repeats but may differ in a detail not shown here. Identical values can stand only once. Some structures have more than one record in an assay (separate samples or runs), and their calls can disagree. Active and inactive are the calls of the source. Rule for the calls: active = hit-call score of the fitted dose curve at least 0.9, where 1 is the maximum; inactive = score below 0.9.

Hepatocyte nuclear factor 3-beta (Homo sapiens), sequence (Q9Y261 whole entry, looked up): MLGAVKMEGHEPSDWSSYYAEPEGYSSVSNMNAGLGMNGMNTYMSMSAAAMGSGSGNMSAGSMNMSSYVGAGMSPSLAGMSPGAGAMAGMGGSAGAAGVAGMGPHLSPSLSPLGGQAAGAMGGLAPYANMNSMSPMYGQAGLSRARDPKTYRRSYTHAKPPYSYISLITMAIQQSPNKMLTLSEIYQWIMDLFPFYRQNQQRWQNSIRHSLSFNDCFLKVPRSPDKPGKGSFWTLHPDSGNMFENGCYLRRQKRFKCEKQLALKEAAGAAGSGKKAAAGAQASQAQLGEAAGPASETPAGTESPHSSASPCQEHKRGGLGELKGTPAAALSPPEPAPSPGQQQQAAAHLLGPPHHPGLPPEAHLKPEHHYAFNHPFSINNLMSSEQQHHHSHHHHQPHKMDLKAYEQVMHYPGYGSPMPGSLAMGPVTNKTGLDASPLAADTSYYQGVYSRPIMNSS
Aryl hydrocarbon receptor (Homo sapiens), sequence (P35869 whole entry, looked up): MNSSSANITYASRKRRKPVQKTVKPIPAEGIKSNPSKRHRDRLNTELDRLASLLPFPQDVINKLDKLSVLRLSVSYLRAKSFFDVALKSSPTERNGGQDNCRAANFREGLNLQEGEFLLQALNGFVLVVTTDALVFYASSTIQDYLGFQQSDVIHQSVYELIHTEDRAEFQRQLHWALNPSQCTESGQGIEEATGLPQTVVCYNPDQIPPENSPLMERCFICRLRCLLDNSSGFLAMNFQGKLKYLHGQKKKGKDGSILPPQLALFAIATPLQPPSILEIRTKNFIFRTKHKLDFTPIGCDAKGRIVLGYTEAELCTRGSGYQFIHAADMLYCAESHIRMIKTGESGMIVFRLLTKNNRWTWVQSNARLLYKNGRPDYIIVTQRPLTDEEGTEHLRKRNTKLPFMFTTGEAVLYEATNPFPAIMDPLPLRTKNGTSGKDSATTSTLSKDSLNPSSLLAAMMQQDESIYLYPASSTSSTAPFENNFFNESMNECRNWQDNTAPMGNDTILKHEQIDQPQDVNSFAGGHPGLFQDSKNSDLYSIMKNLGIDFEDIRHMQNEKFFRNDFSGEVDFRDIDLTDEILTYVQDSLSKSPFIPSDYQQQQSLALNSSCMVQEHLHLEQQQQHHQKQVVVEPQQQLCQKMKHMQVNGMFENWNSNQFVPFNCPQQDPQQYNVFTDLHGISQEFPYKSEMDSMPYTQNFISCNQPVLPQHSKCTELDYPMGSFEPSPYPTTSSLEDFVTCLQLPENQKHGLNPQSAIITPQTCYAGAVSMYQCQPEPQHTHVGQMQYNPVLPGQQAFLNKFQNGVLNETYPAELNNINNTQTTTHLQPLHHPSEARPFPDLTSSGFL
CCAAT/enhancer-binding protein beta (Homo sapiens), sequence (P17676 whole entry, looked up): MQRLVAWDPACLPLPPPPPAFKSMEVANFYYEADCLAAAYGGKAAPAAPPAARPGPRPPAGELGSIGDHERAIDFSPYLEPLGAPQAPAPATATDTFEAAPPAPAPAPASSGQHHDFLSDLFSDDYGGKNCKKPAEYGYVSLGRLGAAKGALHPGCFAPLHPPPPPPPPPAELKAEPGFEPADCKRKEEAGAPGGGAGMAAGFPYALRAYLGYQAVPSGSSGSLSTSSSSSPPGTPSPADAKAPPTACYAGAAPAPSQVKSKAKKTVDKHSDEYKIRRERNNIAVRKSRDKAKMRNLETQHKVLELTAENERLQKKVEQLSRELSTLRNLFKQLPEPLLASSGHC
Retinoic acid receptor alpha (Homo sapiens), sequence (P10276 whole entry, looked up): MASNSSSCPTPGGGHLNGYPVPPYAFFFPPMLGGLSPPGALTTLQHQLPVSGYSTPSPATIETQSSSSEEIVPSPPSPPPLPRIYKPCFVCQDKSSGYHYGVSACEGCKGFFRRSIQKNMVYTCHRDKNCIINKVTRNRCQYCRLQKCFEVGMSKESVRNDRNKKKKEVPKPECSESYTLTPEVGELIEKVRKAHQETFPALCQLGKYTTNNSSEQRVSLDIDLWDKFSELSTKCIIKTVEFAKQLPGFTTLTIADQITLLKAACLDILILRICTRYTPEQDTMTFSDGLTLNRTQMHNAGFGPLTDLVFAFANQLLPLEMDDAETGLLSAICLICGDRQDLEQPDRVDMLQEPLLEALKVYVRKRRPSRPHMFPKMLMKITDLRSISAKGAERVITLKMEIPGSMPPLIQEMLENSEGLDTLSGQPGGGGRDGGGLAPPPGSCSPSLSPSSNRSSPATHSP

Regarding `ClCCOCCCl`, the outcome in [1], in test [2], in test [3], in test [4], in test [5] and in [6] was inactive. In addition, the molecule was called inactive in [7], in [8], in test [9], in [10], in [11] and in [12]. For the same molecule, the call in test [13], in test [14], in [15], in test [16], in test [17] and in test [18] was inactive.

Consider `C[C@]12C=CC3=C4CCC(=O)C=C4CC[C@H]3[C@@H]1CC[C@@H]2O`, for which the AC50 was 68.8 µM (active) in [1]; 28.3 µM (active) in test [3]; 19.8 µM (active) in test [4]; 19.8 µM (active) and 35.7 µM (active) in [5]; 25.3 µM (active) in test [12]; 31.8 µM (active) and 30 µM (active) in test [14]. Also, in test [16], the AC50 was 30.2 µM (active). The molecule was classed as inactive in test [1], in [3], in test [4], in [5], in test [7] and in [9]. The result in test [10], in test [11], in test [12], in [13], in [14] and in [15] was inactive. Also, the call in test [16], in test [17] and in [18] was inactive.

Regarding `Cc1ccc(N)cc1`, the outcome in [1], in test [2], in test [3], in test [4], in test [5] and in test [6] was inactive. Besides, the molecule was classed as inactive in test [7], in [8], in test [9], in test [10], in test [11] and in test [12]. Besides, the molecule was classed as inactive in test [13], in test [14], in test [15], in [16], in test [17] and in test [18].

These data come from PubChem BioAssay (EPA / NIEHS).
